Marburg entry inh – blocks Marburg virus binding to or entry into cells | Marburg virus pseudotyped entry inhibition, cell reporter | 300,000 tested, 1.8% active | Potency, µM (top dose mostly 37.8 µM), for inactives: at the top dose activity change, negative = inhibition, usual class: inhibitors | AID 540276; calls by dose curve; tested in HEK293 cells; also: potency is read from the fitted curve at half-maximal effect
VACV mCherry inh – inhibitors of vaccinia virus infection (mCherry reporter signal) | Vaccinia virus mCherry reporter infection, fluorescence | 310,000 tested, 0.63% active | Potency, µM (series often up to 36.5 µM), without a hit: at the highest dose activity change, negative = inhibition, usual class: inhibitors; calls by dose curve; tested in A549 cells; also: potency is read from the fitted curve at half-maximal effect; nearly all actives have a fitted effect of over 35% in size
FMDV antiviral – antivirals against foot and mouth disease virus; FMDV antiviral cell-based qHTS; Potency, µM (highest dose often 57.9 µM), for the others: at the top dose activity change, negative = inhibition, usual class: inhibitors; 410,000 tested, 1.2% active; AID 1159524; calls by dose curve; tested in HEK293T cells; also: read-out not given here; potency is read from the fitted curve at half-maximal effect; nearly all actives have a fitted effect of over 45% in size
Vaccinia Venus – inhibitors of vaccinia virus (Venus reporter); 330,000 tested, 0.46% active; Potency, µM (titrated, usually from 36.5 µM), for inactives: at the top dose activity change, negative = inhibition, most hits filed as inhibitors; Vaccinia virus Venus reporter expression, fluorescence; calls by dose curve; tested in A549 cells; also: potency is read from the fitted curve at half-maximal effect; nearly all actives have a fitted effect of over 30% in size
LASV entry inh – inhibitors of Lassa virus binding or cell entry; Lassa virus pseudotype entry inhibition, cell reporter; Potency, µM (top dose mostly 37.9 µM), without a hit: at the top dose activity change, negative = inhibition, most hits filed as inhibitors; 300,000 tested, 1.2% active; calls by dose curve; tested in HEK293 cells; also: potency is read from the fitted curve at half-maximal effect; nearly all actives have a fitted effect of over 50% in size
HCMV inh – human cytomegalovirus inhibition; HFF cells, HCMV-luciferase reporter, 72 h; active compounds read low; activity change, negative = inhibition, % at 57.5 µM; 410,000 tested, 4.5% active; AID 1259415; in the data active = activity change below about -60%; inconclusive = no clear call, values can overlap the other calls; inactive = above about -39%
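HFF cells seeded 16 h at 37C, treated with compounds, infected with luciferase-reporter HCMV at MOI 1 PFU/cell; luciferase read at 72 h post infection, normalized to buffer-only and Salinomycin controls.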
An asterisk follows results filed as active; i = inactive; ? = inconclusive; . = no result shown; ! = a repeat was not active; [ ] = remark or other dose. A selection: hits, their analogues and other compounds. The true share with any hit is near 6.5%. % is scaled to controls: 0 for no effect and ±100 for the full control effect.

SMILES	Marburg entry inh	VACV mCherry inh	FMDV antiviral	Vaccinia Venus	LASV entry inh	HCMV inh
Cc1cc(CN(C)C(=O)c2cc(COc3ccc4ncccc4c3)on2)on1	?	-3%	?	-14%	?	-80*
CCC[C@H]1CN(Cc2cccnc2)C(=O)[C@H]1CC(=O)Nc1ccc(Br)cc1	.	.	.	.	6%[46.1 µM]	.
N#Cc1nc(NCC(F)F)nc(Nc2cc(F)cc(F)c2)n1	.	.	11µM*	.	.	-38
NS(=O)(=O)c1ccc(CCNC(=O)c2cc(-c3ccc(Br)cc3)nc3ccccc23)cc1	.	-1%	12%	?	.	-88*
Cc1cccc(N2CCN(C(=O)Cn3ncc4c3-c3cc(C)ccc3OC4)CC2C)c1 (stereo unspecified)	?	-16%	-14%	-3%	.	-19
CCOc1ccc(CCNC(=O)[C@@H](O)c2ccccc2)cc1	14%	.	.	.	.	.
Cc1ccc(OCCSc2nc3ccccc3n2CC(=O)N2CCCCC2)c(C)c1	2%[46.1 µM]	0%	0%	-7%	24%[46.1 µM]	-19
Cc1nn(-c2ccccc2)c(Cl)c1/C=C(\C#N)C(=O)NC(C)C	-5%	-3%	25µM*	5%	-25%	?
COc1ccc(Br)c2c1-c1nc(NC(=O)c3ccc(F)cc3)sc1C2	2%[46.1 µM]	2%	-27%	-6%	15%[46.1 µM]	-5
NS(=O)(=O)c1ccc(N/N=C/c2cn(-c3ccccc3)nc2-c2cccs2)cc1	?	-20%	-25%	?	?	-77*
Cc1ccc(NC(=O)C(OC(=O)c2ccc(O)cc2)c2ccccc2)cc1Cl (stereo unspecified)	-18%	.	9%	.	?	58
CCN1CCN(c2cc(C)c3cc(NC(=O)/C=C/c4cccc(Cl)c4)ccc3n2)CC1	5.6µM*	11µM*	-7%	?	1%[46.1 µM]	-101*
CS(=O)(=O)c1ccc(-c2cccc3c2OC(CNC(=O)c2ccnc(Cl)c2)C3)cc1 (stereo unspecified)	.	-5%	-23%	0%	.	.
CCOC(=O)c1cnc2ccc(Cl)cc2c1Nc1ccc(OCC)cc1	?	-7%	-18%	-9%	-5%[46.1 µM]	19
Cc1ccc(C2c3c(-c4ccccc4O)n[nH]c3C(=O)N2CCc2ccccc2)cc1 (stereo unspecified)	?	-9%[7.34 µM]	-16%	-9%[7.34 µM]	?	-94*
O=C(Nc1ccc2c(c1)OCCO2)c1[nH]c(C(F)(F)F)nc1-c1ccccc1	.	i	-19%	-11%	.	-74*
CCC(=O)N(CC)C1=C(O)c2ccccc2C(=O)C1=O	2%	-18%	-24%	-5%	-12%	-105*
COc1cc2[nH]c3c(N4CCN(c5ccc(Cl)cc5)CC4)ncnc3c2cc1OC	?	-13%	-22%	?	1%	?
O=C(CSCc1ccccc1)N/N=C/c1cc2c(cc1Br)OCO2	?	-21%	-7%	-16%	?	-73*
COC(=O)CC=C1c2ccccc2[C@@H](NC(=O)OC)[C@@H]1C	20%[14.2 µM]	.	.	.	.	.
CN1CCN(c2ccccc2NC(=O)c2ccc(-c3cccc(Cl)c3)o2)CC1	13µM*	?	?	?	-24%	27
Cc1cccc(OCC(=O)Nc2c(C(=O)N3CCN(c4ccccc4F)CC3)oc3ccccc23)c1	10µM*	-5%	52%	-7%	?	-15
Cc1ccccc1-n1nc(CO)c(C(=O)NCc2cccs2)n1	?	-7%	-19%	-10%	?	-40
Cc1c(Cl)cccc1-n1ncc(C(=O)Nc2ccc(F)cc2F)c1C1CCN(C(=O)OC(C)(C)C)CC1	.	-15%	-18%	-24%	0%[46.1 µM]	-12
Cc1ccccc1CN1CCN(CC(=O)NCc2ccccc2Cl)C1=O	.	-14%	41%	-17%	0%[46.1 µM]	-19
SMILES	Marburg entry inh	VACV mCherry inh	FMDV antiviral	Vaccinia Venus	LASV entry inh	HCMV inh
N=c1c2c(-c3ccccc3)c(-c3ccccc3)n(Cc3ccco3)c2ncn1CCCO	5.6µM*	-7%	?	-8%	?	-32
Nc1nnc(CCCCc2cccs2)o1	9%	i	-1%	10µM*	-12%	-32
O=C(Nc1ccncc1)c1cccc(S(=O)(=O)N2CCc3ccccc32)c1	?	-28%	?	-19%	-16%	-77*
CCOC(=O)c1oc2ccc(S(=O)(=O)n3nc(-c4cc(OC)cc(OC)c4)cc3N)cc2c1C	-8%[46.1 µM]	-25%	-9%	-21%	-1%[46.1 µM]	12
CC[C@@H]1[C@H]2CCCC(=O)N3CC[C@@H](C[C@@H]1OC(=O)Nc1ccc4c(c1)OCO4)[C@@H]23	.	i	.	-29%	.	.
O=S(=O)(c1cccc(-c2csc(-c3cccnc3)n2)c1)N1CCCCC1	-14%	.	-26%	.	-26%	-69*
COc1ccc(C2=NOC(COc3ccc4c(C)cc(=O)oc4c3)C2)c(OC)c1 (stereo unspecified)	?	?	3%	?	?	-69*
Cc1cccnc1Nc1nc(-c2ccccc2)cs1	.	.	8%	.	.	185
C[C@H](CO)N1C[C@H](C)[C@@H](CN(C)C(=O)Nc2ccc(C(F)(F)F)cc2)Oc2c(NC(=O)Nc3ccccc3)cccc2C1=O	.	i	-12%	?	.	-17
CC(C)N1C(=O)C[C@H](S(=O)(=O)c2ccccc2)[C@H]1c1ccccc1	.	.	.	.	.	32
CCCC(=O)NC(c1ccccc1OC)c1ccc2cccnc2c1O (stereo unspecified)	?	10µM*	-12%	?	?	.
CN(Cc1ccco1)C(=O)C1CCN(c2nnc(-n3cccc3)s2)CC1	.	.	-3%	.	.	-11
CCN1c2ccccc2-c2nc(SCC(=O)Nc3cccc(C)c3C)ncc2S1(=O)=O	.	-16%	?	5%	?	-17
Cc1nc(-c2ccc(NC(=O)/C=C\C(=O)O)cc2)cs1	-3%[46.1 µM]	-18%	-11%	-7%	-28%	-81*
O=[N+]([O-])c1ccc(Oc2ccc(S(=O)(=O)N3CCOCC3)cc2)cc1	?	?	-19%	0%	?	?
Cc1ccc(NC(=O)OC(C)N2CCCCC2)cc1NC(=O)OC(C)N1CCCCC1 (stereo unspecified)	5µM*	-2%	-2%	-13%	?	-13
O=C(Oc1ccc(Cl)c2cccnc12)N1CCOCC1	1%	i	6%	-17%	-1%	65
CC(=O)Nc1cc2oc3ccccc3c2cc1[N+](=O)[O-]	3%	-6%	40%	-6%	1%	-84*
CCN(Cc1ccccc1)c1ccc(/C=N/N=C(N)N)cc1	6.5µM*	?	?	11µM*	8.2µM*	-62*
CCOC(=O)[C@]12Cc3c(cc(OC)c(OC)c3OC)[C@H]1N(C1CCCCC1)C(=O)c1ccccc12	.	?	8.9µM*	?	.	-102*
CCN1CCN(c2oc(/C=C/c3ccc(OC)c(OC)c3)nc2C#N)CC1	-17%[46.1 µM]	-10%	-9%	-12%	5%[46.1 µM]	49
Cc1nc(NC(=O)C(C)(C)C)sc1-c1nc(N)sc1-n1cc(-c2ccccc2)nn1	.	0%	-5%	5%	.	1

From PubChem
